# Measured values as given in the supplement of paper PMC8975748.
# Counter-ions that a name gives are not always drawn.
# Tested on: Saccharomyces cerevisiae BY4741 SeMeCo community
# Assay: z-score of subpopulation abundance vs DMSO median, subpopulation auxotrophic for H; higher = larger share of this subpopulation than in DMSO controls
# Conditions: 10 µM; 24 h; SM minimal medium; subpopulation (auxotrophy): H
# In short: (§1)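 Subpopulation abundance was reported as a z-score against the median of vehicle wells. The Saccharomyces cerevisiae BY4741 community, carrying four plasmids that each restored one auxotrophy and encoded a distinct fluorescent protein, was grown 24 h in minimal SM medium in 384-well plates holding library drugs at 10 µM final. Cells were paraformaldehyde-fixed and imaged by automated confocal microscopy, with single-auxotroph fluorescent strains used for thresholds and autofluorescence correction.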
row,Structure (SMILES),z-score of subpopulation abundance
1,Nc1ccc(S(=O)(=O)c2ccc(N)cc2)cc1 [Dapson],0.61
2,CN(C)CC(c1ccc(O)cc1)C1(O)CCCCC1 (stereo not drawn) [Desvenlafaxine],-0.84
3,CN(C)CCC=C1c2ccccc2C(C)(C)c2ccccc21 [Melitracen hydrochloride],-1.7
4,Oc1cccc(O)c1 [Resorcinol],-0.05
5,C#C[C@]1(O)CC[C@H]2[C@@H]3CCC4=CCCC[C@@H]4[C@H]3C(=C)C[C@@]21CC [Desogestrel],0.78
6,C[C@]1(COc2ccc(N3CCC(Oc4ccc(OC(F)(F)F)cc4)CC3)cc2)Cn2cc([N+](=O)[O-])nc2O1 [Delamanid],0.86
7,NC[C@H]1O[C@H](O[C@H]2[C@H](O)[C@@H](O[C@H]3O[C@H](CO)[C@@H](O)[C@H](N)[C@H]3O)[C@H](N)C[C@@H]2N)[C@H](O)[C@@H](O)[C@@H]1O [Kanamycin sulfate],1.26
8,Cn1nnnc1SCC1=C(C(=O)O)N2C(=O)[C@@H](NC(=O)[C@H](OC=O)c3ccccc3)[C@H]2SC1 [Cefamandole nafate],0.14
9,Cc1c(OCC(F)(F)F)ccnc1C[S@@+]([O-])c1nc2ccccc2[nH]1 [Dexlansoprazole],1.18
10,CCC(=O)O[C@@H]1CC(=O)O[C@H](C)C/C=C/C=C/[C@H](O)[C@H](C)C[C@H](CC=O)[C@H](O[C@@H]2O[C@H](C)[C@@H](O[C@H]3C[C@@](C)(O)[C@@H](OC(=O)CC)[C@H](C)O3)[C@H](N(C)C)[C@H]2O)[C@H]1OC [Midecamycin],0.88
11,CN1CCN(CC(=O)N2c3ccccc3C(=O)Nc3cccnc32)CC1 [Pirenzepine dihydrochloride],0.01
12,CC1(C)S[C@@H]2[C@H](NC(=O)Cc3ccccc3)C(=O)N2[C@H]1C(=O)O [Benzathine penicilline],0.18

# Tested on: Saccharomyces cerevisiae BY4741 SeMeCo community
# Assay: z-score of subpopulation abundance vs DMSO median, subpopulation auxotrophic for LU; higher = larger share of this subpopulation than in DMSO controls
# Conditions: 10 µM; 24 h; SM minimal medium; subpopulation (auxotrophy): LU
# In short: as §1
row,Structure (SMILES),z-score of subpopulation abundance
1,CN(C)CC(c1ccc(O)cc1)C1(O)CCCCC1 (stereo not drawn) [Desvenlafaxine],-0.16
2,CN(C)CCC=C1c2ccccc2C(C)(C)c2ccccc21 [Melitracen hydrochloride],-0.8
3,Oc1cccc(O)c1 [Resorcinol],-1.33
4,C#C[C@]1(O)CC[C@H]2[C@@H]3CCC4=CCCC[C@@H]4[C@H]3C(=C)C[C@@]21CC [Desogestrel],0.22
5,C[C@]1(COc2ccc(N3CCC(Oc4ccc(OC(F)(F)F)cc4)CC3)cc2)Cn2cc([N+](=O)[O-])nc2O1 [Delamanid],0.18
6,NC[C@H]1O[C@H](O[C@H]2[C@H](O)[C@@H](O[C@H]3O[C@H](CO)[C@@H](O)[C@H](N)[C@H]3O)[C@H](N)C[C@@H]2N)[C@H](O)[C@@H](O)[C@@H]1O [Kanamycin sulfate],-0.08
7,Cn1nnnc1SCC1=C(C(=O)O)N2C(=O)[C@@H](NC(=O)[C@H](OC=O)c3ccccc3)[C@H]2SC1 [Cefamandole nafate],-1.46
8,Cc1c(OCC(F)(F)F)ccnc1C[S@@+]([O-])c1nc2ccccc2[nH]1 [Dexlansoprazole],0.17
9,CCOc1ccc2nc3cc(N)ccc3c(N)c2c1 [Ethacridine lactate monohydrate],-7.71
10,CN1CCN(CC(=O)N2c3ccccc3C(=O)Nc3cccnc32)CC1 [Pirenzepine dihydrochloride],-0.44
11,CC1(C)S[C@@H]2[C@H](NC(=O)Cc3ccccc3)C(=O)N2[C@H]1C(=O)O [Benzathine penicilline],-0.74
